Source: PubChem BioAssay
Only a selection was taken, and hits are over-represented in it overall.
VCAM1 TNFa pot – enhances TNF alpha induced VCAM1 expression in HUVEC | HUVEC TNFa-stimulated VCAM-1 immunofluorescence, high-content imaging; scaled per plate to unstimulated/TNFa-only wells | activation, % at 2 µM | actives 0.19% (n = 93,000);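 active = activation above the screen mean plus 3 SD, with well images confirming the hit on visual review, cut at about 28% in these data, passing the limit was not always enough; inconclusive = activation above that limit but images do not confirm it; inactive = activation not above that limit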;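 also: signal is the number of cytoplasmic VCAM-1 stained grains per positive cell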
VCAM1 pot confirm – potentiators of TNFa-induced VCAM1 expression, confirmation, imaging, HUVEC, triplicate retest. shares compounds with VCAM1 TNFa pot. HUVEC TNFa-stimulated VCAM-1 immunofluorescence imaging. activation, % at 2 µM. 230 tested, under 10 active. AID 1034;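 active = activation above 30% in triplicate retests at 2 µM, then confirmed by visual review of the well images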
Of the large screens only hits and unclear results are named; the others gave an inactive call (follow-up assays come after a bar, where shown).

Cc1ccc(NC(=O)CCc2ccc(S(=O)(=O)N3CCOCC3)cc2)c(C)c1	none
Cc1ccc(C)c(NC(=O)CCN2CC(C)OC(C)C2)c1 (stereo not drawn)	none
Cc1cc(C(F)(F)F)c2c(C)nn(CCc3nn[nH]n3)c2n1	none
COc1ccc2nc(SCC(=O)NN)cc(C)c2c1	none
CCCc1ccc(OCc2ccc(C(=O)OC)o2)c(OC)c1	none
Cc1ccc(CSCc2nnc(SCC(=O)N3CCN(c4ccccc4)CC3)n2C)cc1	none
O=C1C=C(O)CC(c2ccc(Cl)c(Cl)c2)C1 (stereo not drawn)	VCAM1 TNFa pot inconclusive | VCAM1 pot confirm inactive
Cc1ccc(C2/C(=C(/O)c3ccc(OC(C)C)cc3)C(=O)C(=O)N2CCN2CCOCC2)cc1 (stereo not drawn)	none
CC(C)Oc1ccc(C(=O)NCc2ccco2)cc1	none
O=C(O)c1cn(-c2ccccc2)nc1-c1ccncc1	none
CCOC(=O)C1CCCN(c2ncnc3c2cnn3-c2ccc(Cl)cc2)C1 (stereo not drawn)	VCAM1 TNFa pot 39.7 | VCAM1 pot confirm inactive
O=C1/C(=C/c2cccc3ccccc23)CCCc2ccccc21	none
COc1ccc(CC(=O)NCc2nnc(SCC(=O)N3CCN(c4ccccc4)CC3)n2C)cc1	none
Cc1c(C(=O)NCc2cccs2)oc2ccccc12	none
COc1ccccc1C(=O)n1nc(-c2ccccc2)nc1NCc1ccco1	none
O=C(NCc1ccco1)c1sc2cc(Cl)ccc2c1Cl	VCAM1 TNFa pot 64.3 | VCAM1 pot confirm inactive
COc1ccc(C(C#N)(CCC#N)CCC#N)cc1OC	VCAM1 TNFa pot 36.8 | VCAM1 pot confirm inactive
O=C(CN1C(=O)c2ccccc2C1=O)Nc1ccc(-c2nc3ccccc3o2)cc1	none
COC(=O)c1ccccc1NC(=O)c1cc(-c2ccc(OC)c(OC)c2)on1	none
CCCCOC(=O)Nc1nc(CC(=O)OCC)cs1	VCAM1 TNFa pot inconclusive | VCAM1 pot confirm inactive
O=C(COC(=O)c1cnccn1)Nc1ccc2c(c1)OCO2	none
O=C1C=C(O)CC(c2ccc(Cl)cc2)C1 (stereo not drawn)	none
COC(=O)c1ccc(Oc2nc(NC(C)C)nc(N(C)C)n2)cc1	none
CCOC(=O)c1ccccc1-c1csc(NS(=O)(=O)c2ccc(Cl)cc2)n1	none
CCc1noc(C)c1C(=O)Nc1sc(C(=O)N(C)C)c(C)c1C(=O)OC	none
O=C(CCC(=O)N1CCc2ccccc21)Nc1ccccc1	none
CCOc1ccc(C(=O)C2CCN(CC(=O)Nc3ccccc3N3CCOCC3)CC2)cc1	none
CCOC(=O)Cc1csc(NC(=O)c2ccc(C)o2)n1	none
O=C(COC(=O)Cc1cccc(C(F)(F)F)c1)NCC1CCCO1 (stereo not drawn)	none
CC(C)(C)CC(=O)Nc1ccc(C(N)=O)cc1	none
Cc1nc(CS(=O)c2ccccc2)cc(N2CCOCC2)n1 (stereo not drawn)	none
CO/N=C/C(=N\Nc1ccc(C)cc1)C(=O)c1ccc(OC)cc1	none
CSc1nc(C)cc(SCC(=O)Nc2ccccc2)n1	VCAM1 TNFa pot 56 | VCAM1 pot confirm inactive
Cc1ccc(OCCSc2nnc(-c3cccs3)n2C)cc1	none
O=C(CSc1nnc(-c2cccs2)n1-c1ccccc1)N1CCc2ccccc21	none
COCCN1C(=O)c2ccc(C(=O)O)cc2C1=O	none
O=C(NCCCCNC(=O)c1cccnc1)c1cccnc1	VCAM1 TNFa pot inconclusive | VCAM1 pot confirm inactive
Cc1c(C(=O)N2CCC(C(N)=O)CC2)sc(N)c1C#N	none
Cc1c(NC(=O)C(C#N)=C2CCCCC2)c(=O)n(-c2ccccc2)n1C	none
COc1cccc(CSc2nc3ccccc3cc2C=O)c1	none
CCOC(=O)C1CCCN(S(=O)(=O)c2ccc(F)c(C(=O)Nc3ccc(F)c(F)c3)c2)C1 (stereo not drawn)	none
Cc1cc(NC(=O)NC(=O)c2cccc(OC(F)(F)C(F)F)c2)n[nH]1	none
CC1=CC2(C#N)C3(N=C(N)C2(C#N)C(c2ccccc2)N1)OCCO3 (stereo not drawn)	none
CCNc1nc(NC(C)C)nc(Oc2ccc(OCCOc3ccc(C)cc3)nn2)n1	VCAM1 TNFa pot 38.4 | VCAM1 pot confirm inactive
Cc1cc(N2C(=O)C(=O)/C(=C(/O)c3ccc(F)cc3)C2c2ccc(F)cc2)no1 (stereo not drawn)	none
O=C(COC(=O)c1cccnc1Nc1cccc(C(F)(F)F)c1)NCc1ccc2c(c1)OCO2	VCAM1 TNFa pot 27.6 | VCAM1 pot confirm inactive
COc1cccc(NC(=O)CSc2nc(N)cc(N)n2)c1	none
Cc1ccc(S(=O)(=O)N(C)c2ccc(C(=O)O)cc2)cc1	none
CCOC(=O)C(C)n1cnc2c(cnn2-c2ccc(Cl)cc2)c1=O (stereo not drawn)	none
CC(C)(Oc1ccc(Cl)cc1)C(=O)OCC(=O)Nc1ncc(Cl)cc1Cl	none
Cc1cc(SCC(N)=O)nc(SCC(=O)c2ccccc2)n1	none
Cc1cc(C)nc(Nc2n[nH]c(-c3cccc4ccccc34)n2)n1	none
CCOC(=O)c1cc(-c2ccccc2)sc1NC(=S)Nc1cccc(C)n1	none
O=C(c1ccccc1)c1cccn1CC(=O)N1CCN(c2ccccc2)CC1	none
Cn1c(/N=C/c2c[nH]c3ccccc23)nc2ccccc21	none
Cn1c(/C=N/n2cnnc2)nc2ccccc21	VCAM1 TNFa pot inconclusive | VCAM1 pot confirm inactive
Cc1ccc(NC(=O)c2oc3c(c2C)C(=O)CC(C)(C)C3)cc1	none
Cn1nc(C(=O)NCC2CCCO2)c2ccccc2c1=O (stereo not drawn)	none
Cc1ccccc1-n1c(=O)cc(NCC2CCCO2)[nH]c1=O (stereo not drawn)	none
